Bioassay records as filed in PubChem.
This is a sample that favours compounds with a hit; in the whole collection about 3.8% have one here.
TGFb inhibitor: TGF-b pathway inhibition | HepG2 CAGA-GFP TGF-b/SMAD3 reporter, GFP fluorescence, 18 h; TGF-beta stimulated, 500 pg/mL final | Potency, µM (top dose mostly 46.1 µM), most hits filed as inhibitors | actives 1.2% (n = 410,000) | AID 588855; also: nearly all actives have a fitted effect of over 65% in size
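Inhibition was scored as loss of TGF-beta-induced (500 pg/mL final, 18 hours, 37 degrees C) GFP in HEPG2 cells carrying a CAGA-GFP reporter, in DMEM with 1% FBS. Well GFP was summed per cell; Activity was normalised to unstimulated and stimulated DMSO wells, then concentration-response fitting.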
Nrf2 inh: blocks Nrf2 signaling; Potency, µM (series often up to 46 µM), hits mostly inhibitors; actives 2.1% (n = 360,000); A549 ARE-Fluc reporter, luciferase luminescence, 18-24 h; also: nearly all actives have a fitted effect of over 60% in size
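A549 ARE_Fluc cells, 5000/well, 5% FBS OPTI-MEM; compounds in dose-response, 18-24 h at 37 °C/5% CO2; CellTiter-Fluor viability read (Ex 405/Em 525), then BugLite luciferase luminescence = Nrf2 activity.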
ATXN viability: viability counter-screen for ATXN expression inhibitors; AID 651635; actives 0.49% (n = 400,000); S2 cells (HEK-293 line with an ATXN2-luciferase reporter) viability, CellTiter-Fluor protease fluorescence, 24 h; Potency, µM (doses to about 56.7 µM), hits mostly cytotoxic; also: nearly all actives have a fitted effect of over 40% in size
A549 tox: counter-screen for Nrf2 inhibitors: cytotoxicity in A549 cells; A549 ARE-Fluc cells, CellTiter-Fluor viability, 18-24 h; Potency, µM (titrated, usually from 46 µM), usual class: inhibitors; actives 0.16% (n = 390,000)
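A549 ARE-Fluc cells in 5% FBS OPTI-MEM, 5000 cells/well, rested 2 h then exposed to compounds in concentration-response for 18-24 h at 37 °C. Viability by CellTiter-Fluor fluorescence (Ex 405/Em 525) after 30 min; luciferase luminescence (BugLite, 15 min, RT) read afterwards.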
HepG2 tox: counter-screen for TGF-b inhibitors: cytotoxicity in HepG2 cells; HepG2 CAGA-GFP viability, ATP luminescence, 18 h; Potency, µM (top dose mostly 46.1 µM), most hits filed as cytotoxic; actives 0.76% (n = 410,000); AID 588856
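HepG2 CAGA-GFP cells (1000/well, DMEM with 1% FBS) received compound, then TGF-beta at 500 pg/mL final, and were incubated 18 hours at 37 degrees C. Viability was read by CellTiter-Glo luminescence. Media-only wells were set as complete cell-killing and DMSO as no toxicity.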
ATXN2 expr inh: ATXN2 expression inhibition; HEK-293 ATXN2-luciferase reporter, luminescence, 24 h; Potency, µM (series often up to 57 µM), usual class: inhibitors; actives 0.72% (n = 360,000); AID 1745845; also: nearly all actives have a fitted effect of over 55% in size
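qHTS (up to 57 uM final) was run with 24 h compound exposure of reporter cells at 37 °C. Each well was multiplexed: SteadyGlo luminescence measured ATXN2-luciferase expression after a fluorogenic Gly-Phe-AFC viability readout (25 uM final).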
Numbers stand for hits. Calls follow the shape of the dose curve; as a rule, active = well fitted curve in the direction sought with a large enough effect; inconclusive = small, poorly fitted or top-dose-only effect, or another doubt; inactive = no such curve, though single readings can be large; an effect the other way counts as inactive or inconclusive.

What do the screens show for `Cc1ccc(-c2nnc(Nc3ccccc3)o2)cc1`?
TGFb inhibitor: inactive; Nrf2 inh: inconclusive; ATXN viability: inactive; A549 tox: inactive; HepG2 tox: inactive; ATXN2 expr inh: 22µM

How did COc1cc(SC)ccc1C(=O)N(Cc1ccccc1)c1ccccn1 do in these assays?
TGFb inhibitor: inactive; Nrf2 inh: inactive; ATXN viability: inactive; A549 tox: inactive; HepG2 tox: inactive; ATXN2 expr inh: inactive

Results for CCN(CC)c1ccc(S(=O)(=O)N2CCOCC2)cc1NC(=O)CSc1ccccc1 ?
TGFb inhibitor: inactive; Nrf2 inh: inactive; ATXN viability: inactive; A549 tox: inactive; HepG2 tox: inactive; ATXN2 expr inh: inactive

How did CCc1cc2c(=O)c(-c3nc(C)cs3)coc2cc1OC(C)C(=O)NCCO (stereo unspecified) do in these assays?
TGFb inhibitor: inactive; Nrf2 inh: 13µM; ATXN viability: inactive; A549 tox: inactive; HepG2 tox: inactive; ATXN2 expr inh: inactive

What do the screens show for `C[C@@H]1CC=C[C@H]2[C@H]1C(=O)N(Cc1ccccc1)[C@H]2c1ccc2ccccc2c1Br`?
TGFb inhibitor: inconclusive; Nrf2 inh: inconclusive; ATXN viability: 28µM; A549 tox: inconclusive; HepG2 tox: 13µM; ATXN2 expr inh: inconclusive

What do the screens show for `O=C(COc1ccc(C(=S)N2CCOCC2)cc1)Nc1ccccc1C(F)(F)F`?
TGFb inhibitor: inactive; Nrf2 inh: inconclusive; ATXN viability: inactive; A549 tox: inactive; HepG2 tox: inactive; ATXN2 expr inh: inactive

What do the screens show for `CCN(CC)c1nn2c(=O)c(C(=O)NCCc3ccc(C)cc3)cnc2s1`?
TGFb inhibitor: inactive; Nrf2 inh: inactive; A549 tox: inactive; HepG2 tox: inactive

How did COC(=O)[C@@H](NC(=O)N1CCN(c2cccc(C(F)(F)F)c2)CC1)C(C)C do in these assays?
TGFb inhibitor: inactive; Nrf2 inh: inconclusive; ATXN viability: inactive; A549 tox: inactive; HepG2 tox: inactive; ATXN2 expr inh: inactive

Results for Cc1cc(C)c(C(=O)/C=C/c2cccc3ccccc23)c(=O)[nH]1 ?
TGFb inhibitor: inconclusive; Nrf2 inh: 18µM; ATXN viability: inconclusive; A549 tox: inconclusive; HepG2 tox: inactive; ATXN2 expr inh: inconclusive

What do the screens show for `c1cc(-c2cc3nc(NC4CCCCC4)ccn3n2)ccc1OCCN1CCOCC1`?
TGFb inhibitor: 11.2µM; ATXN viability: 25.1µM; HepG2 tox: inactive; ATXN2 expr inh: inconclusive

What do the screens show for `CC(C)(C)Nc1nc(N2CCCC2)nc(N2CCCC2)n1`?
TGFb inhibitor: inconclusive; Nrf2 inh: inconclusive; ATXN viability: inconclusive; A549 tox: 14.6µM; HepG2 tox: inactive; ATXN2 expr inh: inconclusive

Results for CSCC[C@H](NC(=O)OC(C)(C)C)c1nnc(SCc2ccc(F)cc2)o1 ?
TGFb inhibitor: inconclusive; Nrf2 inh: 26µM; ATXN viability: inactive; A549 tox: inactive; HepG2 tox: inactive; ATXN2 expr inh: inactive

How did CCOC(=O)c1c(C)[nH]c(C(=O)CN2C(=O)NC(C)(c3ccc4ccccc4c3)C2=O)c1C (stereo unspecified) do in these assays?
TGFb inhibitor: inconclusive; Nrf2 inh: 26µM; ATXN viability: inactive; A549 tox: inactive; HepG2 tox: inactive; ATXN2 expr inh: inactive

What do the screens show for `O=C1Nc2ccccc2Nc2ccc([N+](=O)[O-])cc21`?
TGFb inhibitor: inactive; Nrf2 inh: 10µM; ATXN viability: inconclusive; A549 tox: inactive; HepG2 tox: inactive; ATXN2 expr inh: inactive

Results for COc1ccc(-c2csc(NC(=O)c3ccccc3C(=O)O)n2)cc1 ?
TGFb inhibitor: inactive; Nrf2 inh: inactive; ATXN viability: inactive; A549 tox: inactive; HepG2 tox: inactive

Results for CC(C1CC1)N(Cc1ccccc1)C(=O)NC(=O)c1ccccc1 (stereo unspecified) ?
TGFb inhibitor: inactive; Nrf2 inh: inactive; ATXN viability: inactive; A549 tox: inactive; HepG2 tox: inactive; ATXN2 expr inh: inactive

How did Cc1cc(NC(=O)COC(=O)COc2ccc(C(=O)c3ccccc3)cc2)no1 do in these assays?
TGFb inhibitor: inactive; Nrf2 inh: inactive; ATXN viability: inactive; A549 tox: inactive; HepG2 tox: inactive; ATXN2 expr inh: inactive

How did Cc1ccc(C(=O)N2c3ccccc3N(Cc3ccccc3)C(=O)C2(C)C)cc1 do in these assays?
TGFb inhibitor: inconclusive; Nrf2 inh: 11.6µM; ATXN viability: inactive; A549 tox: inactive; HepG2 tox: inactive; ATXN2 expr inh: inconclusive

Results for O=C(CN1C(=O)COc2ccc(S(=O)(=O)N3CCCCCC3)cc21)Nc1cccc(Cl)c1 ?
TGFb inhibitor: inconclusive; Nrf2 inh: inconclusive; A549 tox: 18µM; HepG2 tox: inactive

What do the screens show for `O=C(/C=C/c1ccc(NC(=O)c2ccccc2-c2ccccc2C(=O)O)cc1)c1ccccc1`?
TGFb inhibitor: inconclusive; Nrf2 inh: inactive; ATXN viability: inactive; A549 tox: inactive; HepG2 tox: inactive

Results for CC(C)C[C@H](NC(=O)c1[nH]cnc1C(=O)Nc1ccc(CNC(=O)OC(C)(C)C)cc1)C(=O)OCc1ccccc1 ?
TGFb inhibitor: inconclusive; Nrf2 inh: inactive; ATXN viability: inconclusive; A549 tox: inactive; HepG2 tox: inactive; ATXN2 expr inh: 28.2µM

What do the screens show for `Cc1ccc(Nc2nc(NCc3ccco3)c3ccccc3n2)cc1`?
TGFb inhibitor: 11µM; Nrf2 inh: inconclusive; ATXN viability: inactive; A549 tox: inconclusive; HepG2 tox: inactive; ATXN2 expr inh: inconclusive

How did N#C/C(=C\c1ccccc1[N+](=O)[O-])C(=O)NCc1ccccc1 do in these assays?
TGFb inhibitor: inactive; Nrf2 inh: inactive; ATXN viability: inactive; A549 tox: inactive; HepG2 tox: inactive; ATXN2 expr inh: inactive

How did CCOC(=O)c1c(C)[nH]c(C)c1S(=O)(=O)N(C)CC(=O)Nc1cccc(C(F)(F)F)c1 do in these assays?
TGFb inhibitor: inconclusive; Nrf2 inh: inactive; ATXN viability: inactive; A549 tox: inactive; HepG2 tox: inactive; ATXN2 expr inh: inactive

How did O=C(Nc1c(Cl)cc([N+](=O)[O-])cc1Cl)c1cc(Cl)cc(Cl)c1O do in these assays?
TGFb inhibitor: 3.16µM; Nrf2 inh: inconclusive; A549 tox: inconclusive; HepG2 tox: inactive

How did Cc1noc(C)c1S(=O)(=O)N1CCC(C(=O)c2ccccc2)CC1 do in these assays?
TGFb inhibitor: inactive; Nrf2 inh: inactive; ATXN viability: inactive; A549 tox: inactive; HepG2 tox: inactive; ATXN2 expr inh: inactive

Results for CCCCN(C(=O)c1ccc(C)c(S(=O)(=O)N2CCOCC2)c1)c1c(N)n(CCCC)c(=O)[nH]c1=O ?
TGFb inhibitor: inconclusive; Nrf2 inh: inactive; ATXN viability: inactive; A549 tox: inactive; HepG2 tox: inactive; ATXN2 expr inh: inactive
